PubChem BioAssay (Tox21)
Results filed as inconclusive are left out. Active and inactive are the calls of the source. Unless noted, calls follow the shape of the dose curve; as a rule, active = well fitted curve in the direction sought with a large enough effect in the repeat runs; inconclusive = weak or mixed curves; inactive = no such curve, though single readings can be large; an effect the other way counts as inactive or inconclusive.

Columns and labels:
[1] = qHTS assay to identify small molecule HDAC inhibitors - cell viability counter screen (AID 1259365); also: series mostly up to about 92 µM; nearly all actives have a fitted effect of over 50% in size
In short: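 Luminescence from CellTiter-Glo, developed 30min at room temperature, reports viability of wild-type HCT-116 cells treated 2hr with compounds at 37 C and 5% CO2 after overnight plating.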

[2] = qHTS assay to identify small molecule agonists of the sonic hedgehog signaling (Shh) pathway - cell viability counter screen (AID 1259366); also: nearly all actives have a fitted effect of over 50% in size
In short: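 Cytotoxicity counter screen run in the same wells as the Shh reporter assay. NIH/3T3 cells carrying a Gli1 response element–driven luciferase were treated with DMSO-dissolved compounds for 24hr, and live-cell protease activity was measured with CellTiter-Fluor.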

[3] = qHTS assay to identify small molecule antagonists of the sonic hedgehog signaling (Shh) pathway - cell viability counter screen (AID 1259367); also: nearly all actives have a fitted effect of over 55% in size
In short: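 Tox21 library chemicals were tested on a Gli1-Luc NIH/3T3 clone (2,000 cells/well) stimulated by conditioned medium; viability was quantified as fluorescence from CellTiter-Fluor reagent added at 23 hr.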

[4] = qHTS assay to identify small molecule agonists of the sonic hedgehog signaling (Shh) pathway (AID 1259368; calls by dose curve;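 also: NIH/3T3-derived 3T3Gli1-Luc cells carrying a stable Gli1-driven firefly luciferase reporter; series mostly up to about 92 µM; nearly all actives have a fitted effect of over 15% in size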)
In short: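 Following a 24 hr incubation with DMSO-dissolved compounds at 37 C, 5% CO2, Gli1-Luc NIH/3T3-derived cells received luciferase reagent for 30 min at room temperature prior to luminescence measurement.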

[5] = qHTS assay to identify small molecule antagonists of the sonic hedgehog signaling (Shh) pathway (AID 1259369; calls by dose curve; also: nearly all actives have a fitted effect of over 45% in size)
In short: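 Read-out is luminescence from a firefly luciferase gene controlled by the Gli1 response element, in 3T3Gli1-Luc cells pre-incubated 4hr then exposed to compounds and conditioned medium for 24hr.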

[6] = qHTS assay to identify small molecule agonists of the androgen receptor (AR) signaling pathway in the presence of an antagonist - cell viability counter screen (AID 1259379);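 also: MDA-kb2 human breast cancer cells carrying an MMTV luciferase reporter; series mostly up to about 92 µM; nearly all actives have a fitted effect of over 25% in size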
In short: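 Each compound was tested at 15 concentrations on MDA-kb2 cells in the presence of 3.0uM nilutamide. Viability was measured by CellTiter-Fluor fluorescence after a 16 hr incubation at 37C in a CO2-free atmosphere.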

[7] = qHTS assay to identify small molecule agonists of the estrogen receptor beta (ER-beta) signaling pathway - cell viability counter screen (AID 1259380); also: nearly all actives have a fitted effect of over 30% in size
In short: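 Compounds dissolved in DMSO were pin-transferred onto ER-beta-UAS-bla HEK293T cells that had settled 6 hr, and exposure ran 16 hr at 37C. Following the reporter read, CellTiter-Glo luminescence after 30 min at room temperature indicated cytotoxicity.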

[8] = molecular target: Androgen receptor (Homo sapiens) (UniProt P10275); experiment: qHTS assay to identify small molecule agonists of the androgen receptor (AR) signaling pathway in the presence of an antagonist (AID 1259381; calls by dose curve; also: nearly all actives have a fitted effect of over 15% in size)
In short: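 Plated MDA-kb2 cells (3,000/well) were pre-incubated 5hr, given nilutamide (3.0uM final) or buffer, then dosed with compounds in DMSO at 15 concentrations. Luciferase activity was quantified by luminescence after 16hr at 37C.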

[9] = qHTS assay to identify small molecule antagonists of the estrogen receptor beta (ER-beta) signaling pathway - cell viability counter screen (AID 1259382); also: series mostly up to about 92 µM; nearly all actives have a fitted effect of over 55% in size
In short: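 CellTiter-Glo ATP luminescence measured after the LiveBLAzer read in the same wells; ER-beta-UAS-bla HEK293T cells, 16 hr compound treatment with 1nM 17-beta-estradiol agonist at 37C, 5% CO2.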

[10] = molecular target: Estrogen receptor (Homo sapiens) (UniProt P03372); experiment: qHTS assay to identify small molecule agonists of the estrogen receptor alpha (ER-alpha) signaling pathway in the presence of an antagonist (AID 1259383; calls by dose curve; also: top concentration of the series differs between compounds; nearly all actives have a fitted effect of over 15% in size)
In short: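 Luminescent ERE-luciferase reporter, VM7Luc4E2 cells (endogenous ER-alpha); 10.0nM ICI-182,780 final; 15-point compound titration; 22hr at 37C; ONE-Glo, 30min RT.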

[11] = qHTS assay to identify small molecule agonists or antagonists of the thyroid stimulating hormone receptor (TSHR) signaling pathway - wild type cell line counter screen (AID 1259384; calls by dose curve)
In short: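 Wild-type Hek293 cells, 800/well, 18 h at 37C, then compound with Ro20-1724 for 30 min RT. cAMP by HTRF (cAMP-d2/anti-cAMP cryptate), 1 h RT, fluorescence read. 15 concentrations, triplicates.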

[12] = molecular target: Thyrotropin receptor (Homo sapiens) (UniProt P16473); experiment: qHTS assay to identify small molecule antagonists of the thyroid stimulating hormone receptor (TSHR) signaling pathway (AID 1259385; calls by dose curve; also: nearly all actives have a fitted effect of over 20% in size)
In short: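 TSHR-HEK293 cells (800/well) plated 18 h, then compounds with Ro20-1724 and TSH at 1.5 ng/mL final, 30 min at room temperature. cAMP quantified by HTRF (cAMP-d2/anti-cAMP-cryptate, 1 h); 15 concentrations in triplicate.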

[13] = molecular target: Progesterone receptor (Homo sapiens) (UniProt P06401); experiment: qHTS assay to identify small molecule agonists of the progesterone receptor (PR) signaling pathway (AID 1346784; calls by dose curve; also: nearly all actives have a fitted effect of over 30% in size)
In short: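 Beta-lactamase reporter read-out: after 16 hr compound treatment at 37C and a further 2 hr at room temperature with LiveBLAzer B/G FRET substrate, fluorescence was measured in PR-UAS-bla HEK 293T cells grown in 2% charcoal-stripped serum.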

[14] = molecular target: Progesterone receptor (Homo sapiens) (UniProt P06401); experiment: qHTS assay to identify small molecule antagonists of the progesterone receptor (PR) signaling pathway (AID 1346795; active = well fitted inhibition curve with a large enough effect in the signal ratio in the repeat runs, not every such curve was filed as active; the % refers to the signal ratio)
In short: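 Read-out is fluorescence from the LiveBLAzer B/G FRET substrate, cleaved by a UAS-controlled beta-lactamase in PR-UAS-bla HEK293T cells after 16 hr exposure to compound plus 1 nM promegestone (final), followed by 2 hr at room temperature.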

[15] = qHTS assay to identify small molecule antagonists of the progesterone receptor (PR) signaling pathway - cell viability counter screen (AID 1346798);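 also: HEK293T PR-UAS-bla cells stimulated with the agonist R5020; series mostly up to about 92 µM; nearly all actives have a fitted effect of over 50% in size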
In short: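 HEK293T PR-UAS-bla, 2% charcoal-stripped FBS; 4 hr pre-plate; cpd + R5020, 16 h 37C; LiveBLAzer read first; then CellTiter-Glo 30 min RT, luminescence.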

[16] = qHTS assay to identify small molecule antagonists of the TGF-beta/Smad signaling pathway - cell viability counter screen (AID 1346824); also: nearly all actives have a fitted effect of over 50% in size
In short: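 SBE-bla HEK 293T cells, incubated overnight, then compound plus 0.25 ng/mL TGF-beta1 (stock added) for 5 hr at 37 C. Viability was read in the same wells by CellTiter-Glo luminescence after 30 min at room temperature.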

[17] = molecular target: Estrogen receptor beta (Homo sapiens) (UniProt Q92731); experiment: qHTS assay to identify small molecule agonists of the estrogen receptor beta (ER-beta) signaling pathway (AID 1259377; active = well fitted activation curve with a large enough effect in the signal ratio in the repeat runs, not every such curve was filed as active; the % refers to the signal ratio)
In short: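 HEK293T ER-beta-UAS-bla; 2% charcoal-stripped FBS; cells pre-incubated 6 hr, compound 16 hr, 37C/5% CO2; LiveBLAzer B/G FRET substrate 2 h RT; fluorescence intensity read.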

[18] = qHTS assay to identify small molecule agonists of the estrogen receptor alpha (ER-alpha) signaling pathway in the presence of an antagonist - cell viability counter screen (AID 1259386);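 also: series mostly up to about 92 µM; cells exposed to compounds for 22 h at 37 °C before the viability read; nearly all actives have a fitted effect of over 30% in size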
In short: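 Using estrogen-depleted VM7Luc4E2 cells, the 15-concentration compound series was applied together with 10.0nM ICI-182,780 and incubated 22hr at 37C/5% CO2. Cell viability was then scored by CellTiter-Fluor.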

[19] = qHTS assay to identify small molecule agonists of the progesterone receptor (PR) signaling pathway - cell viability counter screen (AID 1346799; calls by dose curve; also: nearly all actives have a fitted effect of over 45% in size)
In short: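 Luminescence from CellTiter-Glo, added after the beta-lactamase FRET read in the same wells, gave cytotoxicity in PR-UAS-bla HEK293T cells treated with compounds for 16 hr at 37C.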

[20] = molecular target: Estrogen receptor beta (Homo sapiens) (UniProt Q92731); experiment: qHTS assay to identify small molecule antagonists of the estrogen receptor beta (ER-beta) signaling pathway (AID 1259378; active = well fitted inhibition curve with a large enough effect in the signal ratio in the repeat runs, not every such curve was filed as active; the % refers to the signal ratio)
In short: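 ER-beta-UAS-bla HEK293T cells in 2% charcoal-stripped FBS medium treated with compound plus 1nM final 17-beta-estradiol for 16 hr at 37C. Beta-lactamase reporter read by FRET substrate fluorescence after 2 hours at room temperature.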

Measured: Potency

Thyrotropin receptor (Homo sapiens), sequence (P16473 whole entry, looked up): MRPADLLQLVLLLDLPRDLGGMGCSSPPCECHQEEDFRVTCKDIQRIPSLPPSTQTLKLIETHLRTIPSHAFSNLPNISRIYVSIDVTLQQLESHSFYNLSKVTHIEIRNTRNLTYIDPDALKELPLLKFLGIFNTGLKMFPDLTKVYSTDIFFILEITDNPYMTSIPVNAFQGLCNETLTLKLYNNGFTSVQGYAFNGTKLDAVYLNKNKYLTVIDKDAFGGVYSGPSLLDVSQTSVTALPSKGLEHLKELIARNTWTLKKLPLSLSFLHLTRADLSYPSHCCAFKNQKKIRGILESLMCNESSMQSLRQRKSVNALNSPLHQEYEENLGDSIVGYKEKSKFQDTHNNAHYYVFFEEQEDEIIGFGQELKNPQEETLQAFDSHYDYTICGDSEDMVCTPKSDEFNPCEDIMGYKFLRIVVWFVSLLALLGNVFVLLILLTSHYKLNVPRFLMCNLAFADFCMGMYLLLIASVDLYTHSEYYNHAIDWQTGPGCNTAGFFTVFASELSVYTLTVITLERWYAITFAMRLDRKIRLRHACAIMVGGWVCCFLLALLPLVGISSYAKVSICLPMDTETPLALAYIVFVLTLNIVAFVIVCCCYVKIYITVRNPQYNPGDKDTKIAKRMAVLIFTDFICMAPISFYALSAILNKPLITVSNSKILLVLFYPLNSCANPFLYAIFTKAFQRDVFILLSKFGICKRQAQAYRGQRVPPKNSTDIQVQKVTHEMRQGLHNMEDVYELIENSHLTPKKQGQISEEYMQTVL
Estrogen receptor (Homo sapiens), sequence (P03372 whole entry, looked up): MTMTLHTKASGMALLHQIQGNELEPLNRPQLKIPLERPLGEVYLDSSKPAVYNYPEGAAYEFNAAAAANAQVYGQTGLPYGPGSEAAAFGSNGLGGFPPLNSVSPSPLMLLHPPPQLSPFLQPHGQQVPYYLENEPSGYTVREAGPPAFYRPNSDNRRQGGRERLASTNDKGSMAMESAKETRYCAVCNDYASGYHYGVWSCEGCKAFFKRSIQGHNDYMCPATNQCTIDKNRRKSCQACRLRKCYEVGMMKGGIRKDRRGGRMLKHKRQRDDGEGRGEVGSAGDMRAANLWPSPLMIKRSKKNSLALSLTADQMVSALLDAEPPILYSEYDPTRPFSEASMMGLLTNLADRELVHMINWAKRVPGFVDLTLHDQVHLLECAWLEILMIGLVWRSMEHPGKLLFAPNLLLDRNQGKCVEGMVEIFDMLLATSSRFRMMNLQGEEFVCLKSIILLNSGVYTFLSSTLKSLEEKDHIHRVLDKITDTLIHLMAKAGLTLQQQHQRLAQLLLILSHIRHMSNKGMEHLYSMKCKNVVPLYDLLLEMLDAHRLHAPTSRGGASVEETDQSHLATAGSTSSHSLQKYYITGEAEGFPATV
Progesterone receptor (Homo sapiens), sequence (P06401 whole entry, looked up): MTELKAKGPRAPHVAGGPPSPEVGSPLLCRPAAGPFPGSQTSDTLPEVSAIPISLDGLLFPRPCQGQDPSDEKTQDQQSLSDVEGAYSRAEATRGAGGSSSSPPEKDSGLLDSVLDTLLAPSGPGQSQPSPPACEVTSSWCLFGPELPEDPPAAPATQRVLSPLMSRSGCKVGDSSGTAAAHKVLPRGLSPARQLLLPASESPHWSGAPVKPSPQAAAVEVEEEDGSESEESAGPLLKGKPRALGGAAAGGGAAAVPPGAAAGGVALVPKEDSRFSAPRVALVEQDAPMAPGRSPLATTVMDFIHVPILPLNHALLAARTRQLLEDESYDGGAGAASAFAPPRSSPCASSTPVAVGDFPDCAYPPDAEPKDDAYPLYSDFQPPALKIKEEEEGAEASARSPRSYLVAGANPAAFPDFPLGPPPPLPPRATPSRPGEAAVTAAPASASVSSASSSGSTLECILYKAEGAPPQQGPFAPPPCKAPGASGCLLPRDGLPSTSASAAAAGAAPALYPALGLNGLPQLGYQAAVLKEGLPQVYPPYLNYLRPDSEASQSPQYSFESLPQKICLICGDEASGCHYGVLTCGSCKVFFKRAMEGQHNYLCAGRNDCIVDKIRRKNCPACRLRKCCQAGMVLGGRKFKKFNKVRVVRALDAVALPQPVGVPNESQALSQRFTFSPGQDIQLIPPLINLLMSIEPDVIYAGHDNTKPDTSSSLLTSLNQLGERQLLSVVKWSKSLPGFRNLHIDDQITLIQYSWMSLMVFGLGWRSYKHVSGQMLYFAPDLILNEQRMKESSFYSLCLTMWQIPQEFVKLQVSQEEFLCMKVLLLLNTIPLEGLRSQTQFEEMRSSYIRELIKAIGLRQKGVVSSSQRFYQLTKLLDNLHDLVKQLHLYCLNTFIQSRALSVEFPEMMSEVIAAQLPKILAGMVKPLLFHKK
Estrogen receptor beta (Homo sapiens), sequence (Q92731 whole entry, looked up): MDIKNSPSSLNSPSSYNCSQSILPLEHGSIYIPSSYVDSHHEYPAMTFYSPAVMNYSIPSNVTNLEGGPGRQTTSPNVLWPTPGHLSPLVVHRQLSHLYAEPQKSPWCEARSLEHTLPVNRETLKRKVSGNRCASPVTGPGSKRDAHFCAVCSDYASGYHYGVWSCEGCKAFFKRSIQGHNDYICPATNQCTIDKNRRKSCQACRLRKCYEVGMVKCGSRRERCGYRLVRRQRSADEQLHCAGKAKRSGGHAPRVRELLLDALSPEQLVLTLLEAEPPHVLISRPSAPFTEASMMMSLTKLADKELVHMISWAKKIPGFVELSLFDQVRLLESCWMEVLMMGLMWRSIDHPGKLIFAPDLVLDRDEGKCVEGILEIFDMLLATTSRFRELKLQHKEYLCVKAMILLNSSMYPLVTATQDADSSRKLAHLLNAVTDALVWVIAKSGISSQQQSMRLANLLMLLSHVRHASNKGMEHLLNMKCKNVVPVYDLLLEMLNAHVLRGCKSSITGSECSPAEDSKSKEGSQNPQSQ
Androgen receptor (Homo sapiens), sequence (P10275 whole entry, looked up): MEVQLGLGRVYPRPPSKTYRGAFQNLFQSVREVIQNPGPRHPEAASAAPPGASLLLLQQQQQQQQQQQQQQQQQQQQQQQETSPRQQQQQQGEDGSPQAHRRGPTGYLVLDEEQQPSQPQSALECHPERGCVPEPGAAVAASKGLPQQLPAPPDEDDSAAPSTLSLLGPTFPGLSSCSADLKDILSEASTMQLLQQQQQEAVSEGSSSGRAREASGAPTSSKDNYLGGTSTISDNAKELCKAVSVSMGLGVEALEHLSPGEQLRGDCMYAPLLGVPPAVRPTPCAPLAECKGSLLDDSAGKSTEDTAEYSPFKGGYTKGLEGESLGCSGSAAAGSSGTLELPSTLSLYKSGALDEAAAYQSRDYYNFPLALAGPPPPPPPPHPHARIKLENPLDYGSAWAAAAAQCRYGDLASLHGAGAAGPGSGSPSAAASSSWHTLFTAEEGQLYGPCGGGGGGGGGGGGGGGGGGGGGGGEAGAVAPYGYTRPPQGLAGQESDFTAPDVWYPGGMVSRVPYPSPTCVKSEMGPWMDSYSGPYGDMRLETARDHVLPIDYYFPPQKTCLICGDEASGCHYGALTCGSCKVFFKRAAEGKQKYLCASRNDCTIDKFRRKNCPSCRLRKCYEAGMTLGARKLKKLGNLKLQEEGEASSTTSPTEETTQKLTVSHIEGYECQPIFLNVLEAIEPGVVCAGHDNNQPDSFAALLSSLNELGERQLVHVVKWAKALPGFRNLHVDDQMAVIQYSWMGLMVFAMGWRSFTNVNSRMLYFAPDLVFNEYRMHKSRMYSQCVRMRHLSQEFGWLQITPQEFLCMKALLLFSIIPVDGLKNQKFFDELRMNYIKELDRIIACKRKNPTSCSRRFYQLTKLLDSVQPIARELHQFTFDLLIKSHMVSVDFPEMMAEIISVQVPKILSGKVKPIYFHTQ

OC[C@H]1O[C@@H](O[C@@H]2[C@@H](CO)O[C@](O)(CO)[C@H]2O)[C@H](O)[C@@H](O)[C@H]1O
not listed: [17] | [18] | [19] | [20]
inactive: all other assays above

COC(=O)CCCCC(CCSS/C(CCO)=C(\C)N(C=O)Cc1cnc(C)nc1N)SC(C)=O (stereo unspecified)
not listed: [20]
inactive: all other assays above

CCCC(=O)Nc1ccc(OCC(O)CNC(C)C)c(C(C)=O)c1 (stereo unspecified)
not listed: [8] | [20]
inactive: all other assays above

CCc1occc(=O)c1O
not listed: [8] | [17] | [20]
inactive: all other assays above

Cc1c(C(=O)c2c[nH]n(C)c2=O)ccc(S(C)(=O)=O)c1C1=NOCC1
not listed: [11] | [12] | [20]
inactive: all other assays above

CC(Oc1cc(Cl)ccc1Cl)C(=O)O (stereo unspecified)
not listed: [10] | [11] | [12] | [20]
inactive: all other assays above

CC(C)CO
not listed: [8] | [10] | [13] | [14] | [15] | [20]
inactive: all other assays above

CCCCCCCCCCCCCBr
inactive: [1] | [2] | [3] | [4] | [5] | [6] | [7] | [9] | [14] | [15] | [16]

C/C=C(\C)C(=O)OCCc1ccccc1
not listed: [8] | [9] | [10] | [11] | [12] | [17] | [18] | [20]
inactive: all other assays above

[O-][n+]1cccc(/C(Cl)=N/OC[C@@H](O)CN2CCCCC2)c1
not listed: [5] | [11] | [12] | [15]
inactive: all other assays above

CCCCOC(=O)C(C)O (stereo unspecified)
not listed: [8] | [9] | [10] | [17] | [19] | [20]
inactive: all other assays above

OC[C@@H](O)C(O)[C@@H](O)CO (stereo partly specified)
not listed: [8] | [10] | [17] | [20]
inactive: all other assays above
